Reference: PubChem BioAssay (NCATS)
Several values for one entry are separate records, joined by “and”; a condition that tells them apart may be missing. Equal entries are not always repeated. Records with an inconclusive call do not appear. Activity calls are given as the source filed them. Unless noted, the call rests on the fitted dose curve; in most records, active means well fitted curve in the direction sought with a large enough effect; inconclusive means small, poorly fitted or top-dose-only effect, or another doubt; inactive means no such curve, though single readings can be large; an effect the other way counts as inactive or inconclusive.

Experiments:
[1] = Validation screen for small molecules that induce genotoxicity in human embryonic kidney (HEK293T) cells expressing luciferase-tagged ELG1 (AID 493106); further: 0% is about no effect
Summary of the method: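 In this validation screen, increased ELG1-luciferase signal flags compounds causing genetic stress. HEK293T reporter cells are treated 16 hr (37 °C, 5% CO2), developed with ONE-Glo for 30 min at room temperature, and imaged on a CCD-based reader.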

[2] = target: ATPase family AAA domain-containing protein 5 (Homo sapiens) (UniProt Q96QE3); experiment: Validation screen for small molecules that inhibit ELG1-dependent DNA repair in human embryonic kidney (HEK293T) cells expressing luciferase-tagged ELG1 (AID 493107);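 further: cells co-treated with the DNA-damaging agent 5-fluorouridine alongside compound; series mostly up to about 46 µM; on the % scale 0 is the no-effect control and ±100 the full control effect; inhibitors lower the ELG1-luciferase luminescence signal; nearly all actives have a fitted effect of over 70% in size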
Chain of ATPase family AAA domain-containing protein 5 (Homo sapiens) (Q96QE3 whole entry, looked up, the tested form may be a part): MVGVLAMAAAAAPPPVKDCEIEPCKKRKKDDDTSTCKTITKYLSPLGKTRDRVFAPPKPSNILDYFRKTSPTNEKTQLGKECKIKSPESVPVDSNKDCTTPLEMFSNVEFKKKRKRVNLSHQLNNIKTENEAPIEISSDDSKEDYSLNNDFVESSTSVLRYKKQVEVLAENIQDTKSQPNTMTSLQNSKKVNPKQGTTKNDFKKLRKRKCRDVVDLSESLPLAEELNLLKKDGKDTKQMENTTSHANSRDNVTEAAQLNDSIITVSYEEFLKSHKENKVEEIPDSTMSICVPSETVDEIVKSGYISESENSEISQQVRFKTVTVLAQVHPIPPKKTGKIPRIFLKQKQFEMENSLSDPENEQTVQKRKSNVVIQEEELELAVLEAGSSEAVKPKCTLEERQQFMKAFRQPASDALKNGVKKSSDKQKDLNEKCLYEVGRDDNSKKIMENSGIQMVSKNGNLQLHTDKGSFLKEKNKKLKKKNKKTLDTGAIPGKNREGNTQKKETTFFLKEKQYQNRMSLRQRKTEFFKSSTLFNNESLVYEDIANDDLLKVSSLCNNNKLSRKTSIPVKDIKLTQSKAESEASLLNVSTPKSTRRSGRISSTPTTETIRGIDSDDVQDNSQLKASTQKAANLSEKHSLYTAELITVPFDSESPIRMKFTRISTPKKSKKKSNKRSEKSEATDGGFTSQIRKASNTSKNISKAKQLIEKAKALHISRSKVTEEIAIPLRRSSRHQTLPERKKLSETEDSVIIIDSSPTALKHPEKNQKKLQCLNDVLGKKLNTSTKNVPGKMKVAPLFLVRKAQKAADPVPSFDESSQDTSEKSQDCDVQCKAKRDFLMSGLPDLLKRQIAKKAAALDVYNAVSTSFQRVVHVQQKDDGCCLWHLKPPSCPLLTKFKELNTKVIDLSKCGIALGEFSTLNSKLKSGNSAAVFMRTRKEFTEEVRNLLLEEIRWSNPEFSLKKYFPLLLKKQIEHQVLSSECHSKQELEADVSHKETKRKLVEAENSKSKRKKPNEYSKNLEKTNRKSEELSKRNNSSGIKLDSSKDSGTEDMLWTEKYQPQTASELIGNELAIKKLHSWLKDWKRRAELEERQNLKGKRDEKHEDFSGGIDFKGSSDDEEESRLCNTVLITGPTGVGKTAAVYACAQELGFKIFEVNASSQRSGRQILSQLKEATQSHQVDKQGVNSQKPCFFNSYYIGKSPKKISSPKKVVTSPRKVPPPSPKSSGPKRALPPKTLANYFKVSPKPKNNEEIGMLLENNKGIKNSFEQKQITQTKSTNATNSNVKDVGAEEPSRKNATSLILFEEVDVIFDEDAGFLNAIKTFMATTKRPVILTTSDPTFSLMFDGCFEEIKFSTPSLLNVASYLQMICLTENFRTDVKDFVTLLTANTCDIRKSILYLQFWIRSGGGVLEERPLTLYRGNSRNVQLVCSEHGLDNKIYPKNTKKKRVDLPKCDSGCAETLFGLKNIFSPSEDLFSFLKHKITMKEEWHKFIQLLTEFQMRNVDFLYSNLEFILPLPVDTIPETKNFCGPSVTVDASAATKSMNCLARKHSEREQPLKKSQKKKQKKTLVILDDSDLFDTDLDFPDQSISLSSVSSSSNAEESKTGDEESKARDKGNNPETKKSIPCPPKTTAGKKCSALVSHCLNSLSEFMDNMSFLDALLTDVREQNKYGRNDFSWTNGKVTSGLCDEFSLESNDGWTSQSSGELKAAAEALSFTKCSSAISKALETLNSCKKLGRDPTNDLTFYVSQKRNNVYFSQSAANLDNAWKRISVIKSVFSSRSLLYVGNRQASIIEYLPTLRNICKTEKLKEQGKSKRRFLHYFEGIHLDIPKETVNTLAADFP
Summary of the method: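 Compounds reducing 5-fluorouridine-driven ELG1-luciferase signal in HEK293T cells were scored; exposure lasted 16 hr at 37 °C with luminescence detected via ONE-Glo.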

[3] = Nrf2 qHTS screen for inhibitors: Validation (AID 493153; active means well fitted inhibition curve with a large enough effect in the main read-out, with a control signal flat, not every such curve was filed as active; further: potency means the concentration at half of the fitted maximal effect); conditions: Potency: luciferase luminescence; viability change: measured here: cytotoxicity max response
Summary of the method: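 In this counterscreened reporter format, each well gives two signals: CellTiter-Fluor fluorescence for cytotoxicity and ARE-luciferase luminescence for Nrf2 function. A549 ARE_Fluc cells in 5% FBS OPTI-MEM were exposed to compound titrations for 18-24 h.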

[4] = qHTS for Inhibitors of Cell Surface uPA Generation: Validation Assay (AID 493164);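 further: RAW 264.7 macrophage cells exposed to compound for 18 h; 0% is about no effect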
Summary of the method: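 Compounds are titrated over seven points (2.45 nM–38.3 uM final) onto pre-plated RAW 264.7 cells and incubated for 18 h. Retained intracellular ATP, measured with ATP-Lite, indicates blocked lethal factor entry.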

[5] = target: Galactokinase (Homo sapiens) (UniProt P51570); experiment: qHTS Validation Assay for Inhibitors of Human Galactokinase (GALK) (AID 493189); further: 0% is about no effect
Summary of the method: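 Compounds were pin-transferred into ATP buffer, then GALK-galactose mix was added (final 5 nM enzyme, 100 uM galactose, 35 uM ATP). After 1 h at room temperature, remaining ATP was measured luminescently.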

[6] = Validation screen for small molecules that induce DNA re-replication in SW480 colon adenocarcinoma cells (AID 504364); further: 0% is about no effect
Summary of the method: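 Hoechst-stained SW480 nuclei, imaged at 405 nm excitation after 48 hr compound exposure, were counted for elevated DNA content as the re-replication signal.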

[7] = target: Peptidyl-prolyl cis-trans isomerase NIMA-interacting 1 (Homo sapiens) (UniProt Q13526); experiment: qHTS Validation Assay to Find Inhibitors of Pin1 (AID 504536; active means well fitted inhibition curve with a large enough effect in the polarisation, with a control signal flat, not every such curve was filed as active; the % refers to the polarisation;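 further: 0% = full Pin1 enzyme wells and -100% = no-enzyme wells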)
Summary of the method: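 Fluorescence polarization competition: compounds (titration) displace HiFluor-488-labeled Pin1-1b peptide from Pin1 (0.3 uM final) in pH 7.5 HEPES buffer with DTT, 10 min at room temperature; %Activity normalized to no-enzyme wells, curves fitted.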

[8] = target: Phosphoglycerate kinase, glycosomal (Trypanosoma brucei brucei) (UniProt P07378); experiment: qHTS Validation Assay to Find Inhibitors of Phosphoglycerate Kinase (AID 504547);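 further: control wells lack PGK and mark full inhibition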
Chain of Phosphoglycerate kinase, glycosomal (Trypanosoma brucei brucei) (P07378 whole entry, looked up): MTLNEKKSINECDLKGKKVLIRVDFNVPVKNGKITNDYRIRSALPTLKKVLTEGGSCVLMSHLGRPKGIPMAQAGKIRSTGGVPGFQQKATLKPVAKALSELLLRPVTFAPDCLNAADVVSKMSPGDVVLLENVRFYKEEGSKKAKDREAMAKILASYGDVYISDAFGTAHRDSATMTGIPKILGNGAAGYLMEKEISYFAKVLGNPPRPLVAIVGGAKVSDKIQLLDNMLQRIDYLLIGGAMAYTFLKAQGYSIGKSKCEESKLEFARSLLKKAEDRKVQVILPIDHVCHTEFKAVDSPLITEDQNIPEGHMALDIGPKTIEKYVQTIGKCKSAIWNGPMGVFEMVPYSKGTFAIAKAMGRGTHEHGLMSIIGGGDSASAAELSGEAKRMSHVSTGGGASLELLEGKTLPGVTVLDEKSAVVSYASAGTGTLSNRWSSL
Summary of the method: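 Compounds are pinned into the substrate/PGK mixture, and GAPDH (100nM final) is added to start the reaction by producing 1,3-BPG. After 60 minutes at room temperature, Kinase-Glo Plus is added and luminescence is measured 10 minutes later.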

[9] = target: phosphoglycerate mutase (Leishmania major) (UniProt Q4Q090); experiment: qHTS Validation Assay to Find Inhibitors of Phosphoglycerate Mutase (AID 504548); further: series mostly up to about 58 µM; on the % scale 0 is the no-effect control and ±100 the full control effect
Chain of phosphoglycerate mutase (Leishmania major) (Q4Q090 1-553): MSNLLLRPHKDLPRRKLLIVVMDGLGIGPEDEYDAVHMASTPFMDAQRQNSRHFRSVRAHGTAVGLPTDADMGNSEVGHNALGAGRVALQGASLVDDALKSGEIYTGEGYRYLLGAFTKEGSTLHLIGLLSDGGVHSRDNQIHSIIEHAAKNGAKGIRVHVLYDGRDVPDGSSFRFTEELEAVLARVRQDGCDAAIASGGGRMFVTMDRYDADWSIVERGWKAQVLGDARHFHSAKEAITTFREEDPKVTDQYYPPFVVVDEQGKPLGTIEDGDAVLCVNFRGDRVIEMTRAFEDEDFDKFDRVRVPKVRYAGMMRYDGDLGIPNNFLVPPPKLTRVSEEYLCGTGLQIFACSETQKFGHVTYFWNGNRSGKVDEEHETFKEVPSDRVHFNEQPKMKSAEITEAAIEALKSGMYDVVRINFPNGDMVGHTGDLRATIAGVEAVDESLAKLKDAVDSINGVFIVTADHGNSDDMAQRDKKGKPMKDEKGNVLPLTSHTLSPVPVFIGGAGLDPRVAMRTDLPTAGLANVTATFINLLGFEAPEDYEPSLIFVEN
Summary of the method: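 Lm PGAM at 1.25 nM final with substrate in 100 mM TEA pH 7.6, 5 mM MgCl2, 0.01% Tween-20; 45 min at room temperature. Kinase-GloPlus added, 10 min, end-point luminescence read.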

[10] = target: Ubiquitin carboxyl-terminal hydrolase 1 (Homo sapiens) (UniProt O94782); experiment: Inhibitors of USP1/UAF1: Pilot qHTS (AID 504865);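 further: rhodamine fluorescence freed from ubiquitin-rhodamine substrate followed over time; top concentration of the series differs between compounds; on the % scale 0 is the no-effect control and ±100 the full control effect; nearly all actives have a fitted effect of over 35% in size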
Chain of Ubiquitin carboxyl-terminal hydrolase 1 (Homo sapiens) (O94782 whole entry, looked up): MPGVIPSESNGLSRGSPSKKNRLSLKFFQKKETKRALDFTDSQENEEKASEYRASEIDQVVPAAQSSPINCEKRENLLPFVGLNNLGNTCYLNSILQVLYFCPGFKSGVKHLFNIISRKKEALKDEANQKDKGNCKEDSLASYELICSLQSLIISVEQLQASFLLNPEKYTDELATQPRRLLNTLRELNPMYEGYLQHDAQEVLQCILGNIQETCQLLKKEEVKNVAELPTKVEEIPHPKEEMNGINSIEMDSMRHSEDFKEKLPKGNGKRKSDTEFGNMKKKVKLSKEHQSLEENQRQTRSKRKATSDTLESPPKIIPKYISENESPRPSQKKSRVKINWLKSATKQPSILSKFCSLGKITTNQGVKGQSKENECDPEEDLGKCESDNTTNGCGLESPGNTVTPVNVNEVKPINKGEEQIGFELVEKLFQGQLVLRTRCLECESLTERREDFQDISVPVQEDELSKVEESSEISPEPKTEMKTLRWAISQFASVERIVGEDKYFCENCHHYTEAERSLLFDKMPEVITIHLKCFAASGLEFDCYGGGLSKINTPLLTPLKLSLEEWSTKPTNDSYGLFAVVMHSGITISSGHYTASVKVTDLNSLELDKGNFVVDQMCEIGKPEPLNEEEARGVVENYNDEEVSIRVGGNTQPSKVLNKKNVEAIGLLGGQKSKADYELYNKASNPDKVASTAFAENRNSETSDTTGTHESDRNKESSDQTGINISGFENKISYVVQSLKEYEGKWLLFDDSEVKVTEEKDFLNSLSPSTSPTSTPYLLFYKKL
Summary of the method: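 Kinetic fluorescence assay: 1nM USP1/UAF1, 15 min compound preincubation, then 150nM Ub-Rho; 480/540 nm.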

[11] = qHTS for Inhibitors of ATXN expression: Validation of Cytotoxic Assay (AID 588349); further: on the % scale 0 is the no-effect control and ±100 the full control effect
Summary of the method: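 Toxicity of test compounds toward HEK293 cells is scored from cellular ATP content measured by CellTiter Glo. Cells receive titrated doses and incubate 72 hr at 37 degrees C beforehand.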

[12] = qHTS for Inhibitors of ATXN expression: Validation (AID 588378); further: series mostly up to about 57 µM; on the % scale 0 is the no-effect control and ±100 the full control effect; nearly all actives have a fitted effect of over 75% in size
Summary of the method: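 Validation of ATXN2 expression inhibitors uses a cell-based luciferase fusion reporter in HEK293 cells, with 24 h compound exposure and paired viability (fluorescence) and reporter (luminescence) end-point reads.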

[13] = target: Androgen receptor (Homo sapiens) (UniProt P10275); experiment: qHTS assay for small molecule agonists of androgen receptor signaling (AID 588515; active means well fitted curve in the direction sought with a large enough effect in the signal ratio, with a control signal flat; the % refers to the signal ratio; further: on the % scale 0 is the no-effect control and ±100 the full control effect); conditions: AR-UAS-bla HEK293, beta-lactamase ratio, agonist 16 h; stronger effect = higher value
Chain of Androgen receptor (Homo sapiens) (P10275 whole entry, looked up): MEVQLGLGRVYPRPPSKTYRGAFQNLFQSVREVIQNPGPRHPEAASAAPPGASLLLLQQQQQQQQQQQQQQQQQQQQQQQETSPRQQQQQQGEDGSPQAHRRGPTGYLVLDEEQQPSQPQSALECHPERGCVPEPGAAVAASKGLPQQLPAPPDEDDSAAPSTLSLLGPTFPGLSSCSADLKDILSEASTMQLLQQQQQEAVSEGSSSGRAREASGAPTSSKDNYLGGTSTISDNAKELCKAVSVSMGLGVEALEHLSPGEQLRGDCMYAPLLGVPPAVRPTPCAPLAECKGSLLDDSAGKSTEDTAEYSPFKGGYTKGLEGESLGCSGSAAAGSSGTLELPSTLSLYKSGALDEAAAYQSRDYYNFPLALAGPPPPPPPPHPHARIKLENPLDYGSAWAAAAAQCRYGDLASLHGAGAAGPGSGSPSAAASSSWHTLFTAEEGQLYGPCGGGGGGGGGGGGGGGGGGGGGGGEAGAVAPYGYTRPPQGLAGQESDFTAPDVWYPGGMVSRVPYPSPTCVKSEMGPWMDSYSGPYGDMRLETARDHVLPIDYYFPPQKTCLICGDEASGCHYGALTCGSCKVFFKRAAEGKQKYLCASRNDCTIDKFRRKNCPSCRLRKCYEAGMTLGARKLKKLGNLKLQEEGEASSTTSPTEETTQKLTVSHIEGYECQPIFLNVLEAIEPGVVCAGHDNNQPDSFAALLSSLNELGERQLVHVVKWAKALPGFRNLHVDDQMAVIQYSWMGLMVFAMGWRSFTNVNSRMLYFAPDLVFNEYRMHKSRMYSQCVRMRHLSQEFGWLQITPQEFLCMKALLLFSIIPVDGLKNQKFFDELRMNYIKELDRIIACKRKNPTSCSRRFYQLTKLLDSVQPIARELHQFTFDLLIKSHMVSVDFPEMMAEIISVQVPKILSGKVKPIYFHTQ
Summary of the method: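 Stimulation of an AR-responsive β-lactamase reporter in GripTite HEK293 cells was measured after 16 h compound exposure at 37 °C, via CCF4 fluorescence after 2 h RT. EC50 from Hill fits, normalized to R1881 at 30 nM.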

[14] = target: Androgen receptor (Homo sapiens) (UniProt P10275); experiment: qHTS assay for small molecule antagonists of androgen receptor signaling (AID 588516; active means well fitted curve in the direction sought with a large enough effect in the signal ratio, with a control signal flat, not every such curve was filed as active; the % refers to the signal ratio; further: on the % scale 0 is the no-effect control and ±100 the full control effect)
Summary of the method: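 Antagonist-mode qHTS: inhibition of R1881 (10 nM)-driven beta-lactamase expression in GripTite HEK 293 cells is measured after 16 h; values are Hill-derived IC50s normalized between R1881 and DMSO wells.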

[15] = target: Glucocorticoid receptor (Homo sapiens) (UniProt P04150); experiment: qHTS assay for small molecule agonists of glucocorticoid receptor signaling (AID 588532; active means well fitted curve in the direction sought with a large enough effect in the signal ratio, with a control signal flat; the % refers to the signal ratio;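 further: 100% = dexamethasone at 0.1 µM and 0% = DMSO only wells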); conditions: HeLa MMTV-bla, beta-lactamase ratio, agonist, 18 h; stronger effect = higher value; percent of dexamethasone control, DMSO zero
Summary of the method: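 Cells were plated and rested 3-5 h at 37 C, compounds were added in titration and incubated 18 h, then CCF4 substrate was loaded for 2 h at RT before reading blue/green fluorescence. EC50 came from Hill-equation fitting.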

[16] = qHTS assay for small molecule antagonists of peroxisome proliferator-activated receptor delta signaling (AID 588535); conditions: HEK293T PPARd-UAS-bla, beta-lactamase FRET ratio, 18 h; 460 nm channel;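 further: cells co-treated with a PPAR-delta agonist as stimulator during compound exposure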
Summary of the method: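 Beta-lactamase reporter read-out (405 nm excitation, 460/530 nm emission) after CCF4 loading for 2 hrs at RT. HEK293T PPAR-delta-UAS-bla cells, 2% charcoal/dextran FBS, compounds for 18 hrs at 37 C. Hill fit gave IC50 and efficacy.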

[17] = target: DNA dC->dU-editing enzyme APOBEC-3G (Homo sapiens) (UniProt Q9HC16); experiment: qHTS for inhibitors of Vif-A3G interactions: Validation (AID 588379); further: 0% is about no effect
Summary of the method: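 Yellow fluorescence (Ex 488, Em 500-530) of Vif-coexpressing HeLa A3G-eYFP cells, scanned by Acumen cytometer, reports blocked A3G degradation. Cells plated at 700/well overnight at 37 deg C before compound addition, then a further overnight compound incubation at 37 deg C.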

[18] = target: Thyrotropin-releasing hormone receptor (Homo sapiens) (UniProt P34981); experiment: qHTS for Small Molecule Agonists and Allosteric Enhancers of Human TRH Receptor: Validation Screen for Agonists (AID 493127;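 active means calcium activation more than 3 SD above the typical response in the agonist read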;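 further: intracellular calcium rise by fluo-8 fluorescence before TRH EC20 addition; 0% is about no effect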); conditions: TRH receptor agonist cell assay; at 2 µM; stronger effect = higher value
Summary of the method: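 Kinetic fluorescence assay of agonist-induced calcium release: overnight-plated TRHR cells, room-temperature fluo-8 loading, baseline then compound addition with per-second reads.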

[19] = target: Bile acid receptor (Homo sapiens) (UniProt Q96RI1); experiment: qHTS assay for small molecule antagonists of farnesoid X receptor signaling (AID 588526; calls by dose curve; further: on the % scale 0 is the no-effect control and ±100 the full control effect)
Chain of Bile acid receptor (Homo sapiens) (Q96RI1 whole entry, looked up): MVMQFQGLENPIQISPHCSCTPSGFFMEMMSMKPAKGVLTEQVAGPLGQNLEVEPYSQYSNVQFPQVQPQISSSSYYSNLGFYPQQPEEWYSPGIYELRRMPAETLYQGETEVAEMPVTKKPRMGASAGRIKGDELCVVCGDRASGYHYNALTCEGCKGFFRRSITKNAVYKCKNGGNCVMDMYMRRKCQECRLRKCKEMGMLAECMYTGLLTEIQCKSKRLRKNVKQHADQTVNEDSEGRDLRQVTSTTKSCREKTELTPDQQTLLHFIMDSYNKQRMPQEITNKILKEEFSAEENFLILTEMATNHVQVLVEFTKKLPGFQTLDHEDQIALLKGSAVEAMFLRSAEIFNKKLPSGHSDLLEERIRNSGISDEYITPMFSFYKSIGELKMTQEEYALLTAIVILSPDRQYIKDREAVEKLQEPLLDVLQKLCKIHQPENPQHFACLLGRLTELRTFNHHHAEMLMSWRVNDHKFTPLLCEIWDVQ
Summary of the method: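 Antagonist mode: titrated compounds tested against chenodeoxycholic acid stimulation (normalized to 50 uM CDCA and DMSO) in GeneBLAzer HEK293T cells for 16 h. Beta-lactamase read by CCF4 fluorescence; IC50 from Hill fits.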

CC(C)(Oc1ccc(C2CC2(Cl)Cl)cc1)C(=O)O (centres undefined)
9.29%: viability change [3]
inactive: Potency [1] | Potency [2] | Potency [3] | outcome [4] | Potency [5] | Potency [6] | Potency [7] | Potency [8] | outcome [9] | Potency [10] | outcome [11] | Potency [12] | activation [13] -8.82% | outcome [14] | activation [15] -2.49%
-19.7%: max response [16]

CN(Cc1cnc2nc(N)nc(N)c2n1)c1ccc(C(=O)N[C@@H](CCC(=O)O)C(=O)O)cc1
active: Potency [3] 580 nM
-0.856%: viability change [3]
inactive: Potency [1] | Potency [2] | outcome [4] | Potency [5] | Potency [6] | Potency [8] | outcome [9] | Potency [10] | outcome [11] | Potency [12] | outcome [17] | activation [13] 0.214%

CCOC(=O)c1ncn2c1CN(C)C(=O)c1cc(F)ccc1-2
inactive: Potency [1] | Potency [2] | Potency [3] | outcome [4] | Potency [5] | Potency [6] | Potency [7] | Potency [8] | outcome [9] | Potency [10] | outcome [11] | outcome [17]
2.56%: viability change [3]

COc1ccc2c(c1)c(CC(=O)O)c(C)n2C(=O)c1ccc(Cl)cc1
inactive: Potency [1] | Potency [2] | outcome [4] | Potency [5] | Potency [6] | Potency [7] | Potency [8] | outcome [9] | Potency [10] | outcome [11] | outcome [17] | activation [13] -9.17% | activation [15] -6.76%

CS(=O)(=O)Nc1ccc([N+](=O)[O-])cc1Oc1ccccc1
inactive: Potency [1] | Potency [2] | activation [18] 1% | Potency [6] | Potency [7] | Potency [10] | Potency [12]

Cc1cn([C@H]2C=C[C@@H](CO)O2)c(=O)[nH]c1=O
0.63%: viability change [3]
27.7% and 7.49%: max response [16]
inactive: Potency [1] | Potency [2] | Potency [3] | outcome [4] | Potency [5] | Potency [6] | Potency [7] | Potency [8] | outcome [9] | Potency [10] | outcome [11] | Potency [19]

CN1CCC(=C2c3ccccc3C=Cc3ccccc32)CC1
inactive: Potency [1] | Potency [2] | Potency [3] | outcome [4] | Potency [5] | Potency [6] | Potency [7] | Potency [8] | outcome [9] | Potency [10] | outcome [11] | outcome [17]
17%: viability change [3]

Cc1ccccc1N1C(=O)c2cc(S(N)(=O)=O)c(Cl)cc2NC1C (centres undefined)
10.1%: viability change [3]
inactive: Potency [1] | Potency [2] | Potency [3] | outcome [4] | Potency [5] | Potency [6] | Potency [7] | Potency [8] | outcome [9] | Potency [10] | outcome [11]

CCN1CCCC1CNC(=O)c1cc(S(=O)(=O)CC)c(N)cc1OC (centres undefined)
7.74%: viability change [3]
inactive: Potency [1] | Potency [2] | Potency [3] | outcome [4] | Potency [7] | Potency [8] | outcome [9] | Potency [10] | outcome [11] | Potency [12]
